In all, about 33,000 sequences were measured (“e-score”: median about -0.037, highest 2% from about 0.34 on). The full list was thinned out, with the highest values kept by preference.

The test addresses T1, GST-Rok (full length) (Bacillus subtilis subsp. subtilis str. …, UniProt O34857 1-191).
T1 sequence: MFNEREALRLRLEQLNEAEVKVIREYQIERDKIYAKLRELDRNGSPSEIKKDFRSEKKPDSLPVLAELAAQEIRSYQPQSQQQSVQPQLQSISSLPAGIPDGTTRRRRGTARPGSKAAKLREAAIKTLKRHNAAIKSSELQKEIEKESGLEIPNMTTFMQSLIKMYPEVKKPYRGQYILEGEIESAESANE
The test is described as follows: protein binding microarray; Rok is a gene silencer of Bacillus subtilis; high values mean tight binding. The settings on record: protein: recombinant; tags: GST (pTH5325, pDEST15-Magic modified); dsDNA, one strand shown. The method in brief: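 Each has a 25-mer constant primer and a 35-mer variable part from a de Bruijn sequence of order 10, covering every non-palindromic 8-mer at least 32 times (palindromic 16). Preference for each 8-mer is given as a rank-based, unitless enrichment score (E-score). Its range runs from 0.5 (most favored) to −0.5 (most disfavored).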
On to ATAGATAA, for which the binding signal was determined as 0.297 E-score.
As for GGATTGAC, the figure is -0.0238 E-score; as for GATAGAAA, 0.307 E-score; as for AGTAATAC, 0.26 E-score.
With TTAGAAAA the figure was 0.185 E-score; with AAACAGGA, 0.00183 E-score; with CGTTAAGA, -0.0916 E-score.
With ACAAGGAA the figure was -0.0483 E-score; with ATTAATCA, 0.232 E-score.
AAGCTATA: the binding signal came to 0.231 E-score.
As for CGTCTCTA, the figure is -0.15 E-score.
Regarding AACTTTCG, the binding signal came out at -0.0406 E-score.
As for AATTCTAC, the figure is 0.435 E-score.
As for ATCTACTG, the figure is 0.382 E-score; as for TGATGCAA, -0.0283 E-score; as for ATATATCC, 0.18 E-score.
ATTTACAC: the binding signal amounted to 0.23 E-score.
With GAAGCTAC the figure was 0.323 E-score.
With AACTTATC the figure was 0.134 E-score.
As for ATCGAAAA, the figure is 0.0373 E-score.
Take CAGTACTA: the binding signal was 0.279 E-score.
As for AAACTACA, the figure is 0.408 E-score; as for ACATAACT, 0.347 E-score.
In the case of AGGTTAAT, the binding signal was 0.137 E-score.
With AACTACGG the figure was 0.204 E-score; with GCGATAAA, 0.182 E-score.
As for AATTTTAT, the figure is 0.273 E-score; as for ACCAACAA, -0.105 E-score; as for ATATTATA, 0.425 E-score.
For the sequence ACCCTCGC, the binding signal is -0.0467 E-score.
With ATAGCCTC the figure was -0.165 E-score; with ATTTTATG, 0.251 E-score; with CCTACTAC, 0.258 E-score.
On to CTGGCTCA, for which the binding signal was found to be 0.0475 E-score.
As for GATATAAA, the figure is 0.33 E-score; as for ACCTTAGA, 0.00282 E-score.
With CACGTTGA the figure was 0.088 E-score.
As for ATTTATTC, the figure is 0.219 E-score; as for GTTGAGGA, -0.0613 E-score.
Regarding AACTACTG, the binding signal is 0.436 E-score.
With CTGTAGAC the figure was 0.117 E-score; with AATACATA, 0.373 E-score; with ATTTTTAC, 0.335 E-score.
With AGAAACAT the figure was 0.155 E-score; with ATTACTCG, 0.225 E-score; with AGTGGGCA, -0.0765 E-score.
Take ACGGCTTA: the binding signal was found to be -0.0338 E-score.
AATCGGAA: the binding signal is 0.0335 E-score.
With AGTATCTG the figure was 0.189 E-score.
With ATATACCC the figure was 0.188 E-score; with GAAATGTC, 0.126 E-score.
With AAGCAAAA the figure was 0.0376 E-score; with CTACATTC, 0.176 E-score; with CATAATCA, 0.164 E-score.
In the case of CTACCATC, the binding signal came out at 0.396 E-score.
With GTAAGAAA the figure was 0.327 E-score.
As for AAATATGA, the figure is 0.199 E-score; as for AGTTAGAT, 0.162 E-score; as for GAAATCTA, 0.345 E-score.
ATAAAATG: the binding signal came to 0.203 E-score.
With AGGTAATC the figure was -0.0361 E-score.
Regarding GTATTAGA, the binding signal is 0.22 E-score.
Consider AATCAATG, for which the binding signal was found to be 0.0424 E-score.
With ACTAATTC the figure was 0.359 E-score; with CATACTAG, 0.312 E-score; with CATAGTTA, 0.244 E-score.
Turning to ATAATTTC, the binding signal was found to be 0.351 E-score.
As for CTGGCAGA, the figure is -0.0653 E-score.
With GAAGTAGC the figure was 0.182 E-score.
With ATTATTAA the figure was 0.0696 E-score.
ATAATAAA: the binding signal came to 0.297 E-score.
With CATGGAGA the figure was 0.0828 E-score; with ATAGTTAA, 0.329 E-score.
CCACTATA: the binding signal turned out to be 0.162 E-score.
With TATCTACA the figure was 0.348 E-score; with AAAATACT, 0.416 E-score.
Regarding GAGCTACA, the binding signal was 0.0398 E-score.
As for AGTATAAA, the figure is 0.278 E-score; as for GCGCGGTA, 0.073 E-score.
As for CCACTAGC, the figure is -0.055 E-score; as for TCCCCAAA, -0.169 E-score; as for ATAGTATC, 0.321 E-score.
With GTCAGTAA the figure was 0.00175 E-score; with GTTATACA, 0.213 E-score; with GTTAGTTA, 0.258 E-score.
As for GGCTCTAA, the binding signal turned out to be 0.0778 E-score.
Regarding CTATTTCC, the binding signal was 0.18 E-score.
With ATACTAAG the figure was 0.175 E-score; with AACTAGAT, 0.369 E-score; with ACAGCGAT, -0.0187 E-score.
With AGTGAAAC the figure was -0.00421 E-score.
As for CATATCGA, the figure is 0.0224 E-score; as for AGGTGTCA, -0.0859 E-score; as for ATATAGTC, 0.25 E-score.
Regarding AGAAATTC, the binding signal was 0.228 E-score.
With CGGTAATC, the binding signal was determined as -0.0198 E-score.
With ATTACTAA the figure was 0.357 E-score; with AGGTGCCA, -0.0282 E-score.
Regarding ATATAGAT, the binding signal worked out at 0.416 E-score.
For the sequence GAATGGGA, the binding signal was -0.15 E-score.
As for AACCAGCT, the figure is -0.112 E-score; as for CTTACCTC, 0.143 E-score.
With CTGGCAAA the figure was -0.152 E-score; with CATATGGA, -0.0847 E-score; with GATCTAAC, 0.12 E-score.
With CTATTTTC the figure was 0.344 E-score.
As for ACATCTAG, the binding signal was 0.325 E-score.
As for CCGCTCAG, the figure is -0.0853 E-score; as for GTTGTATA, 0.348 E-score.
